# Reference: PubChem BioAssay (Tox21)
# Several values for one entry are separate records, joined by “and”; a condition that tells them apart may be missing. Identical values can stand only once. Inconclusive results are not listed. A call without a number means that no potency is given here. The source holds several records for some structures; these can differ, active in one and inactive in another. Activity calls are given as the source filed them. Unless noted, calls come from the whole dose curve; as a rule, active = well fitted curve in the direction sought with a large enough effect in the repeat runs; inconclusive = weak or mixed curves; inactive = no such curve, though single readings can be large; an effect the other way counts as inactive or inconclusive.
# Key:
# [1] = qHTS assay to test for compound auto fluorescence at 535 nm (green) in HEK293 cells (AID 720680)
# [2] = qHTS assay to test for compound auto fluorescence at 460 nm (blue) in HEK293 cell free culture (AID 720681)
# Summary of the method: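 Compounds were added to cell-free DMEM with 10% FBS and fluorescence read directly. The blue channel used 405 nm excitation and 460 nm emission, with triamterene as the reference fluorophore.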
# [3] = qHTS assay to test for compound auto fluorescence at 535 nm (green) in HEK293 cell free culture (AID 720682)
# Summary of the method: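 Fluorescein serves as the green reference fluorophore; each compound's intrinsic emission at 535 nm (excitation 485 nm) is reported as an equivalent amount of that dye, measured in serum-containing DMEM without cells.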
# [4] = qHTS assay to test for compound auto fluorescence at 590 nm (red) in HEK293 cell free culture (AID 720683)
# Summary of the method: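 Cell-free wells of DMEM with 10% FBS received compound, and intrinsic fluorescence was read at excitation/emission 540/590 nm. Values expressed as equivalence to Rose Bengal sodium.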
# [5] = qHTS assay to test for compound auto fluorescence at 590 nm (red) in HepG2 cell free culture (AID 720684)
# Summary of the method: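 Compound was pinned into wells holding MEM with 10% FBS and no cells, and red fluorescence was read at Ex/Em 540/590 nm. Signal is expressed as auto fluorescence equivalency relative to Rose Bengal sodium.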
# [6] = qHTS assay to test for compound auto fluorescence at 460 nm (blue) in HepG2 cell free culture (AID 720685)
# Summary of the method: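 Compound (23 nL) or DMSO pinned into cell-free MEM with 10% FBS; blue fluorescence read at 405/460 nm excitation/emission, expressed as auto-fluorescence equivalency to triamterene.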
# [7] = qHTS assay to test for compound auto fluorescence at 535 nm (green) in HepG2 cell free culture (AID 720686)
# [8] = qHTS assay to test for compound auto fluorescence at 460 nm (blue) in HepG2 cells (AID 720687)
# Summary of the method: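 HepG2 cells in MEM with 10% FBS, attached overnight at 37 C, were exposed to compound or DMSO for 1 hr at 37 C, 5% CO2. Blue fluorescence was read at 405/460 nm, with triamterene as reference fluorophore.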
# [9] = target: Glucocorticoid receptor (Homo sapiens) (UniProt P04150); assay: qHTS assay to identify small molecule agonists of the glucocorticoid receptor (GR) signaling pathway (AID 720691; active = well fitted activation curve with a large enough effect in the signal ratio in the repeat runs, not every such curve was filed as active; the % refers to the signal ratio)
# Summary of the method: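 Fluorescence intensity from LiveBLAzer B/G FRET substrate (2 h, room temperature) reports beta-lactamase expression driven by the glucocorticoid response element in GR-bla HeLa cells after 18 h compound exposure at 37 C.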
# [10] = target: Glucocorticoid receptor (Homo sapiens) (UniProt P04150); assay: qHTS assay to identify small molecule antagonists of the glucocorticoid receptor (GR) signaling pathway (AID 720692; active = well fitted inhibition curve with a large enough effect in the signal ratio in the repeat runs, not every such curve was filed as active; the % refers to the signal ratio; note: potency is the fitted concentration of half-maximal effect)
# Summary of the method: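 HeLa GR-bla cells; cmpd + dex 5 nM final, 18 h 37 C; LiveBLAzer B/G FRET substrate 2 h RT; fluorescence intensity read. Antagonist mode, qHTS.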
# [11] = qHTS assay to identify small molecule antagonists of the glucocorticoid receptor (GR) signaling pathway - cell viability counter screen (AID 720693); note: nearly all actives have a fitted effect of over 55% in size; note: potency is the fitted concentration of half-maximal effect
# [12] = qHTS assay for identifying genotoxic compounds that show differential cytotoxicity against isogenic chicken DT40 cell lines with known DNA damage response pathways - wild type cell line (AID 743012); note: nearly all actives have a fitted effect of over 60% in size; note: potency is the fitted concentration of half-maximal effect
# Summary of the method: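 Wild type DT40, 300 cells/well, ~0.5 h settle at 37 C/5% CO2; compounds in DMSO added by pintool; 40 h at 37 C/5% CO2; CellTiter-Glo, 30 min RT; luminescence.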
# [13] = qHTS assay for identifying genotoxic compounds that show differential cytotoxicity against isogenic chicken DT40 cell lines with known DNA damage response pathways - Rev3 mutant cell line (AID 743014); note: nearly all actives have a fitted effect of over 55% in size; note: potency is the fitted concentration of half-maximal effect
# [14] = qHTS assay for identifying genotoxic compounds that show differential cytotoxicity against isogenic chicken DT40 cell lines with known DNA damage response pathways - Rad54/Ku70 mutant cell line (AID 743015); note: nearly all actives have a fitted effect of over 60% in size; note: potency is the fitted concentration of half-maximal effect
# [15] = qHTS assay to identify small molecule antagonists of the androgen receptor (AR) signaling pathway - cell viability counter screen (AID 743033; note: nearly all actives have a fitted effect of over 45% in size; note: potency is the fitted concentration of half-maximal effect)
# [16] = target: Androgen receptor (Homo sapiens) (UniProt P10275); assay: qHTS assay to identify small molecule agonists of the androgen receptor (AR) signaling pathway using the MDA cell line (AID 743040; note: nearly all actives have a fitted effect of over 20% in size)
# Summary of the method: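 MDA-kb2 breast carcinoma cells carrying MMTV-luciferase (responsive to AR and GR), plated 5 h then treated 16 h with compounds at 37C, 0% CO2. Read-out was ONE-Glo luminescence after 30 min at room temperature.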
# [17] = qHTS assay to identify small molecule antagonists of the androgen receptor (AR) signaling pathway using the MDA cell line - cell viability counter screen (AID 743041; note: nearly all actives have a fitted effect of over 45% in size; note: potency is the fitted concentration of half-maximal effect)
# Summary of the method: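 MDA-kb2 AR-luc cells (MMTV-luciferase, AR/GR responsive) treated with compounds plus R1881 agonist for 16 h at 37C. CellTiter-Fluor added at 15.5 h; fluorescence read after 30 min in the same wells.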
# [18] = target: Androgen receptor (Homo sapiens) (UniProt P10275); assay: qHTS assay to identify small molecule antagonists of the androgen receptor (AR) signaling pathway using the MDA cell line (AID 743042; note: potency is the fitted concentration of half-maximal effect; nearly all actives have a fitted effect of over 55% in size)
# Summary of the method: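 MDA-kb2 breast carcinoma cells carrying MMTV-luciferase (AR/GR responsive) were co-treated with compounds and the agonist R1881 for 16 h at 37C. Inhibition read as ONE-Glo luminescence; CellTiter-Fluor fluorescence measured in parallel for cytotoxicity.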
# Androgen receptor (Homo sapiens), sequence (P10275 whole entry, looked up): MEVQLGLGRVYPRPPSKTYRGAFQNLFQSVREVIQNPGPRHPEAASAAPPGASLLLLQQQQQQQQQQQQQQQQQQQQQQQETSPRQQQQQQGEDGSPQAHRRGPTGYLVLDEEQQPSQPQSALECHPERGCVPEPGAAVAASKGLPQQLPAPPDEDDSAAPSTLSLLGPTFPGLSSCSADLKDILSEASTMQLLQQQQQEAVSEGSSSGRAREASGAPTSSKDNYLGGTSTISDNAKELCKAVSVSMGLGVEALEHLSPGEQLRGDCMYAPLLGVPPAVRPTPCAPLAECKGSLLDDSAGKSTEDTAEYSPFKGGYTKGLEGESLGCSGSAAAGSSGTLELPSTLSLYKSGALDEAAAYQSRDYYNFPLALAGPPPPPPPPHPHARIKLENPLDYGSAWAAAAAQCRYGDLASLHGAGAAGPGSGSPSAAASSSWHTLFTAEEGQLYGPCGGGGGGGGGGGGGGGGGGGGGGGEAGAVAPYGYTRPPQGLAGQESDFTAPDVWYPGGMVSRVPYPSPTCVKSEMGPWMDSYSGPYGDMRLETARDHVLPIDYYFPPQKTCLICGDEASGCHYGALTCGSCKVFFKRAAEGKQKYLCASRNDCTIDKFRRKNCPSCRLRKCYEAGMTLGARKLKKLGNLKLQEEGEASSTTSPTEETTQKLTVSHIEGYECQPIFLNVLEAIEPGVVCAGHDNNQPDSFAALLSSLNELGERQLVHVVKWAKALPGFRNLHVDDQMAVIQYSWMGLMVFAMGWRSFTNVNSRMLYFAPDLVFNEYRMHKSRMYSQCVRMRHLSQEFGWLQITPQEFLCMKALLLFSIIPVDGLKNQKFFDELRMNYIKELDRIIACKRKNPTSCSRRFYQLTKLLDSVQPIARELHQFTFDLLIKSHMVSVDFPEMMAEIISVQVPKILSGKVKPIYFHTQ
# Glucocorticoid receptor (Homo sapiens), sequence (P04150 whole entry, looked up): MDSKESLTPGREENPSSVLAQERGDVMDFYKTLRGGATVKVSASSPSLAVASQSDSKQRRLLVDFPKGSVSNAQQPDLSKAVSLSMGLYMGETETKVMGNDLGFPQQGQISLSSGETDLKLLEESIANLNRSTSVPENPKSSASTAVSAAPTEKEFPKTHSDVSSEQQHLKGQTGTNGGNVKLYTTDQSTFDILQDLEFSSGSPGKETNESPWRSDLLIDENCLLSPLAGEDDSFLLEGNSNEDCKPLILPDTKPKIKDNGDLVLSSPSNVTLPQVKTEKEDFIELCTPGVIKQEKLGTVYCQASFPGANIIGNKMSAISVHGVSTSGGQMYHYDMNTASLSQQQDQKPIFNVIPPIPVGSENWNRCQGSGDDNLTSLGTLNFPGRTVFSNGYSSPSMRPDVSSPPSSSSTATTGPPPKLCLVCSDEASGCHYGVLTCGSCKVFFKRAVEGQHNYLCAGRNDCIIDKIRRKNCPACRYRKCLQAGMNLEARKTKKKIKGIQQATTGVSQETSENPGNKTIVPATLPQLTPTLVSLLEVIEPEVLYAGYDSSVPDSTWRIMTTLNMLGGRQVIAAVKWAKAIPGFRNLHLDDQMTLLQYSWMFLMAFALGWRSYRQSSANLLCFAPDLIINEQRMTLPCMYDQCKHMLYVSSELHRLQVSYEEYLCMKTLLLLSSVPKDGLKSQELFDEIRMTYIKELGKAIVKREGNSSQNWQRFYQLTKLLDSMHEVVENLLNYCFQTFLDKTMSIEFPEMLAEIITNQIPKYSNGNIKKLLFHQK
SMILES,outcome [1],outcome [2],outcome [3],outcome [4],outcome [5],outcome [6],outcome [7],outcome [8],outcome [9],Potency [10],Potency [11],Potency [12],Potency [13],Potency [14],Potency [15],outcome [16],Potency [17],Potency [18]
O=C(O)CCl,inactive,inactive,inactive,inactive,inactive,inactive,inactive,inactive,inactive,inactive,inactive,inactive,inactive,inactive,inactive,–,–,–
O=[N+]([O-])O,inactive,inactive,inactive,inactive,inactive,inactive,inactive,inactive,inactive,inactive,inactive,inactive and 42.1 µM (active),inactive and 9.43 µM (active),inactive and 29.8 µM (active),inactive,–,–,–
CCCCCCCCCCCC(=O)O,inactive,inactive,inactive,inactive,inactive,inactive,inactive,inactive,–,–,inactive,inactive,inactive,27.4 µM (active),inactive,–,–,–
CC(=O)[O][Hg][c]1ccccc1,inactive,inactive,inactive,inactive,inactive,inactive,inactive,inactive,–,–,952 nM (active) and 485 nM (active) and 436 nM (active),211 nM (active) and 271 nM (active) and 109 nM (active),376 nM (active) and 152 nM (active) and 122 nM (active),237 nM (active) and 152 nM (active) and 86.3 nM (active),5.35 µM (active) and 1.37 µM (active) and 1.95 µM (active),inactive,5.31 µM (active) and 3.82 µM (active) and 3.06 µM (active),2.98 µM (active) and 1.92 µM (active) and 2.17 µM (active)
CCC[N+]1(C)CCCC1,inactive,inactive,inactive,inactive,inactive,inactive,inactive,inactive,–,–,inactive,inactive,inactive,inactive,inactive,–,–,–
Cc1cc(-c2ccc(N)c(C)c2)ccc1N,inactive,inactive,inactive,inactive,inactive,inactive,inactive,inactive,–,–,inactive,inactive,inactive and 34.3 µM (active),inactive and 60.9 µM (active),inactive,–,–,–
CCCCCCn1cc[n+](C)c1,inactive,inactive,inactive,inactive,inactive,inactive,inactive,inactive,–,–,inactive,–,–,–,–,–,31.9 µM (active) [middle of 5 runs],–
CCCC[n+]1ccc(C)cc1,inactive,inactive,inactive,inactive,inactive,inactive,inactive,inactive,–,–,inactive,inactive and 54.2 µM (active),inactive and 60.8 µM (active),inactive and 48.3 µM (active) and 60.8 µM (active),inactive,–,–,–
CCCC[n+]1ccccc1C,inactive,inactive,inactive,inactive,inactive,inactive,inactive,inactive,–,–,inactive,inactive,inactive,inactive,inactive,–,inactive,–
C[C@]12CCC(=O)C=C1CC[C@@H]1[C@@H]2CC[C@]2(C)C(=O)CC[C@@H]12,inactive,inactive,inactive,inactive,inactive,inactive,inactive,inactive,–,–,inactive,23.7 µM (active) and 27.3 µM (active),29.8 µM (active) and 47.7 µM (active) and 54.5 µM (active),26.6 µM (active) and 42.5 µM (active) and 27.3 µM (active),inactive,–,–,–
CCCC[N+]1(C)CCCCC1,inactive,inactive,inactive,inactive,inactive,inactive,inactive,inactive,–,–,inactive,inactive,inactive,inactive,inactive,–,–,–
Nc1ccc(-c2ccc(N)c(Cl)c2)cc1Cl,inactive,inactive,inactive,inactive,inactive,inactive,inactive,inactive,–,19.6 µM (active) and 11.5 µM (active) and 19.5 µM (active),inactive,54.5 µM (active),48.8 µM (active) and 28.6 µM (active) and 54.5 µM (active),61.4 µM (active) and 50.8 µM (active) and 54.5 µM (active),inactive,–,–,–
O=C(O)c1ccccc1O,–,–,inactive,–,–,–,–,–,–,–,inactive,inactive,inactive,inactive,inactive,–,–,–
O=C(O)C(Cl)(Cl)Cl,inactive,inactive,inactive,inactive,inactive,inactive,inactive,inactive,–,–,inactive,inactive,inactive,inactive,inactive,–,–,–
CCCCn1cc[n+](C)c1,inactive,inactive,inactive,inactive,inactive,inactive,inactive,inactive,–,–,inactive,inactive,inactive,inactive,inactive,–,–,–
CCCCCCCCn1cc[n+](C)c1,inactive,inactive,inactive,inactive,inactive,inactive,inactive,inactive,–,–,inactive,–,–,607 nM (active) [middle of 4 runs],15.4 µM (active) and 11.1 µM (active),–,–,–
COP(=O)(OC)OC=C(Cl)Cl,inactive,inactive,inactive,inactive,inactive,inactive,inactive,inactive,–,–,inactive,9.44 µM (active) and inactive,11.9 µM (active) and inactive,13.3 µM (active) and inactive,inactive,–,inactive,–
CCC[N+]1(C)CCCCC1,inactive,inactive,inactive,inactive,inactive,inactive,inactive,inactive,–,–,inactive,inactive,inactive,inactive,inactive,–,–,–

SMILES,outcome [1],outcome [2],outcome [3],outcome [4],outcome [5],outcome [6],outcome [7],outcome [8],outcome [9],Potency [10],Potency [11],Potency [12],Potency [13],Potency [14],Potency [15],outcome [16],Potency [17],Potency [18]
CC[n+]1ccccc1,inactive,inactive,inactive,inactive,inactive,inactive,inactive,inactive,–,–,inactive,inactive and 241 nM (active),inactive and 171 nM (active),inactive and 136 nM (active),inactive and 21.7 µM (active),–,–,–
CCCC[N+]1(C)CCCC1,inactive,inactive,inactive,inactive,inactive,inactive,inactive,inactive,–,–,inactive,inactive,inactive,inactive,inactive,–,–,–
Oc1cccc2cccnc12,inactive,inactive,inactive,inactive,inactive,inactive,inactive,inactive,–,–,inactive,–,–,–,–,–,–,–
CC(=O)O,inactive,inactive,inactive,inactive,inactive,inactive,inactive,inactive,–,–,inactive,inactive,inactive,inactive,inactive,–,–,–
COCC(=O)N(c1c(C)cccc1C)C(C)C(=O)OC (stereo unspecified),inactive,inactive,inactive,inactive,inactive,inactive,inactive,inactive,–,–,inactive,inactive and 61 µM (active),inactive and 61 µM (active),inactive,inactive,–,inactive,–
CCOP(=S)(OCC)Oc1ccc2c(C)c(Cl)c(=O)oc2c1,inactive,inactive,inactive,inactive,inactive,inactive,inactive,inactive,inactive,–,inactive,inactive and 17.2 µM (active),inactive and 19.3 µM (active),inactive and 17.2 µM (active),inactive,–,inactive,–
COc1ccccc1N,inactive,inactive,inactive,inactive,inactive,inactive,inactive,inactive,–,–,inactive,inactive,inactive,inactive,inactive,–,–,–
O=S(=O)(O)O,inactive,inactive,inactive,inactive,inactive,inactive,inactive,inactive,–,–,inactive,inactive and 27.3 µM (active),inactive and 61.1 µM (active),inactive and 48.6 µM (active),inactive,–,–,–
Oc1ccccc1-c1ccccc1,inactive,inactive,inactive,inactive,inactive,inactive,inactive,inactive,–,–,inactive,inactive,inactive,inactive,inactive,–,–,–
CCCCCCCCCCn1cc[n+](C)c1,inactive,inactive,inactive,inactive,inactive,inactive,inactive,inactive,inactive,15.6 µM (active) and 39.1 µM (active),49.5 µM (active) and 40 µM (active) and 48.9 µM (active),–,–,–,2.48 µM (active),–,872 nM (active) and 559 nM (active) and 193 nM (active),–
CCCCn1cc[n+](C)c1C,inactive,inactive,inactive,inactive,inactive,inactive,inactive,inactive,–,–,inactive,inactive,inactive,inactive,inactive,–,inactive,–
O=C(O)CC(O)(CC(=O)O)C(=O)O,inactive,inactive,inactive,inactive,inactive,inactive,inactive,inactive,–,–,inactive,inactive,inactive,inactive,inactive,–,–,–
CN(C)[C@@H]1C(=O)C(C(N)=O)=C(O)[C@@]2(O)C(=O)C3=C(O)c4c(O)cccc4[C@@](C)(O)[C@H]3[C@H](O)[C@@H]12,inactive,inactive,inactive,inactive,inactive,inactive,inactive,inactive,–,–,inactive,inactive and 68 µM (active) and 43.3 µM (active),inactive and 43.3 µM (active),inactive and 48.6 µM (active),inactive,–,–,–
CCCCCC[n+]1ccccc1,inactive,inactive,inactive,inactive,inactive,inactive,inactive,inactive,–,–,inactive,–,–,–,55.5 µM (active) and 55.3 µM (active) and inactive,–,–,–
CCCC[n+]1ccccc1,inactive,inactive,inactive,inactive,inactive,inactive,inactive,inactive,–,–,inactive,inactive,inactive,inactive,inactive,–,–,–
CCn1cc[n+](C)c1C,inactive,inactive,inactive,inactive,inactive,inactive,inactive,inactive,–,–,inactive,inactive,inactive,inactive,inactive,–,–,–
CCCCCCCCCCCCCC[P+](CCCCCC)(CCCCCC)CCCCCC,inactive,inactive,inactive,inactive,inactive,inactive,inactive,inactive,inactive,–,12.4 µM (active) and 11.1 µM (active),13.7 µM (active) and 6.91 µM (active),7.73 µM (active) and 6.16 µM (active) and inactive,6.14 µM (active) and 6.16 µM (active) and inactive,982 nM (active) and 3.92 µM (active) and 346 nM (active),–,–,–
